Assay results: PubChem BioAssay (NCI)
The panel holds about 83,000 compounds, 20% with a hit somewhere; the sample as a whole holds those more often.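 Assay: single dose, 48 h. Readout: percent growth (0 = no net growth; negative = cell death). Active: <10.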 Unmarked numbers belong to inactive results. Active and inactive are the calls of the source.

Columns and labels:
Experiment in all cases: NCI-60 one-dose screen, 48 h (100 = growth as untreated, 0 = no growth, -100 = all killed)
Details in all cases: 10 µM unless noted
[1] = tested on: T-47D breast
[2] = tested on: MDA-MB-435 melanoma
[3] = tested on: SW-620 colon
[4] = tested on: MCF7 breast
[5] = tested on: HCT-116 colon
[6] = tested on: HCC-2998 colon
[7] = tested on: KM12 colon
[8] = tested on: BT-549 breast

Row | Structure (SMILES) | growth [1] | growth [2] | growth [3] | growth [4] | growth [5] | growth [6] | growth [7] | growth [8]
1 | N#Cc1ccc(-c2ccc(COc3ccc(CC4SC(=O)NC4=O)cc3)cc2)cc1 (configuration not stated) | 35.8% | 45.4% | 80.1% | 38.1% | 42.5% | 83.2% | 61.9% | –
2 | CCOc1cc(/C=N\NC(=O)N/N=C/c2ccc(O)c(OCC)c2)ccc1O | 29.5% | -14.6% (active) | 20.9% | 17.4% | 24.8% | 41% | 21.2% | –
3 | COc1ccc(/C=C(/C2=NCCN2)n2ccc3ccccc32)cc1 | 86.2% | 89.9% | 87.1% | 83.4% | 83% | 98.5% | 95.8% | –
4 | Cc1ccc2c(n1)C(=O)C(Cl)=C(Nc1ccc(N3CCN(C)CC3)cc1)C2=O | -61.1% (active) | -99.1% (active) | -69.8% (active) | -61.9% (active) | -64.9% (active) | 95.3% | 92.1% | –
5 | O=C(CCN1CCCCC1)c1ccc2ccccc2c1 | 91% | 110% | 107% | 87.8% | 103% | 109% | 102% | –
6 | Cn1cc(-c2noc(-c3cn(C)c4ncc(F)cc34)n2)c2ccccc21 | 42.3% | 72.8% | 56.1% | 34.1% | 27% | 86.6% | 62.7% | –
7 | CC1Cc2c(Cl)ncnc2N(C)c2ccc(O)cc21 (configuration not stated) | 81.7% | 30.5% | 38.1% | 55.1% | 65.6% | 59.4% | 10.4% | –
8 | CCCCCn1sc(=O)n(Cc2ccc(CNC(=O)OCc3ccc4cccc(O)c4n3)cc2)c1=O | -47.3% (active) | -70.1% (active) | -48.5% (active) | 0.802% (active) | -76.9% (active) | 5.53% (active) | 11.8% | –
9 | COc1ccc2c(c1)C(C)Cc1c(Cl)ncnc1N2C (configuration not stated) | 4.2% (active) | -25.2% (active) | 3.63% (active) | 1.16% (active) | 7.03% (active) | 22.3% | 4.12% (active) | –
10 | C=CC1=C(C)C2=NC1=CC1=NC(=CC3=C(C)C4=C(O)C(C(=O)O)C(=C5NC(=C2)C(C)C5CCC(=O)O)C4=N3)C(CC)=C1C (configuration not stated) | 123% | 120% | 104% | – | 101% | 109% | 105% | –
11 | CSc1nc2sc3cc(Cl)c(Cl)cc3n2c(=N)c1C#N | 89.4% | 97.7% | 98.1% | 60.5% | 100% | 106% | 98.9% | –
12 | CCCCCCNC(=O)Nc1ncnc2c1ncn2-c1ccccc1 | 66.6% | 102% | 95.9% | 89.4% | 90.2% | 118% | 108% | –
13 | O=C(O)c1cn(C2CC2)c2cc(N3CCN(Cc4cc(Cl)ccc4O)CC3)c(F)cc2c1=O | 67.4% | 74.2% | 83.6% | 54.6% | 72.3% | 82.4% | 62.5% | –
14 | O=C(OCc1ccc2c(Cl)cc(Cl)c(O)c2n1)N1CCN(C(=O)c2cc3cc(F)ccc3[nH]2)CC1 | 62.2% | -54.5% (active) | 16.9% | 14.5% | 5.58% (active) | 22.6% | -15.2% (active) | –
15 | COc1ccc2c(c1)C(C)Cc1c(ncnc1-n1cnc3ccccc31)N2C (configuration not stated) | 56.9% | 0.335% (active) | 23.8% | – | 10.3% | 25.4% | 17.8% | –
16 | Cc1cc(C)c(O)c(CNCCCCCCNCc2cc(C)cc(C)c2O)c1 | -60.8% (active) | -90.8% (active) | -75.4% (active) | – | -42.9% (active) | -84.3% (active) | -38.2% (active) | –
17 | Nc1nc(Nc2ccccc2)c2ncn(Cc3ccc4c(c3)OCO4)c2n1 | 33.8% | -23.4% (active) | 23.1% | 21.3% | 35.2% | 71% | 26.2% | –
18 | O=C(O)c1cccc(CN2CCN(c3cc4c(cc3F)c(=O)c(C(=O)O)cn4C3CC3)CC2)c1O | 96.6% | 99% | 102% | 97.6% | 104% | 105% | 104% | –
19 | COc1ccc2nc3c(cc2c1)C(=O)CC(C(F)(F)F)C3 (configuration not stated) | – | -47.7% (active) | 41.5% | 83.1% | 11.9% | 84% | 11.6% | 61%
20 | O=C1NC(=O)C(Cc2ccccc2)(Cc2ccccc2)N1 | – | 96.4% | 101% | 96.2% | 90.9% | 104% | – | 90.4%
21 | CC[C@]12C=CCN3CC[C@@]4(c5ccc(OC)cc5N(C)[C@H]4[C@@](O)(C(=O)OC)[C@@H]1OC(=O)CCC(=O)O[C@H]1CC[C@H]4[C@@H]5CCC6=CC(=O)CC[C@@H]6[C@H]5CC[C@]14C)[C@@H]32 | – | 7.01% [100 µM] (active) | 11.1% [100 µM] | 11.7% [100 µM] | 3.76% [100 µM] (active) | 3.12% [100 µM] (active) | 6.43% [100 µM] (active) | -8.65% [100 µM] (active)
22 | CCCCC(CC)COC(=O)C[N+](C)(C)CCOC(c1ccccc1)c1ccccc1 (configuration not stated) | – | 0.527% (active) | 52.2% | 33.6% | 31.7% | 3.56% (active) | – | 17.6%
23 | O=C(CSc1nccc(Nc2ccc(S(=O)(=O)Nc3ccccn3)cc2)n1)c1ccc(Cl)cc1 | 50.6% | 118% | 105% | – | 92.2% | 106% | 97.6% | –
24 | CCCCCCCCCCCCCC[n+]1cccc(C(N)=O)c1 | – | -36.5% (active) | 0.686% (active) | 39.4% | 20.8% | -51.8% (active) | -87.1% (active) | -49.9% (active)

Row | Structure (SMILES) | growth [1] | growth [2] | growth [3] | growth [4] | growth [5] | growth [6] | growth [7] | growth [8]
25 | N#CCCc1c[nH]c2ccccc12 | – | 101% | 92% | 94.8% | 92.8% | 113% | – | 97.6%
26 | CSc1nc(=S)c2nc(SC)n(-c3ccccc3)c2[nH]1 | – | 103% | 97.1% | 90.7% | 93.1% | 115% | – | 104%
27 | COc1ccc(-c2cc(-c3ccc(Cl)cc3)nc(NCCCCNc3ccnc4cc(Cl)ccc34)n2)cc1 | – | 93.8% | -61.8% (active) | -69.3% (active) | 23.4% | 26.1% | 76.2% | 85.5%
28 | CCN(CC)c1cc(N)c(Cc2c(N)cc(N(CC)CC)cc2Cl)c(Cl)c1 | – | 38.7% | 80% | 24.7% | 38.3% | 47% | – | 24.9%
29 | CC(C)(C)c1cc(C(=O)Nc2cc3ccccc3cc2C(=O)NCCN)cc(C(C)(C)C)c1 | – | -88.3% (active) | -66.4% (active) | -85.6% (active) | -91.8% (active) | -86.5% (active) | -94.5% (active) | 82.2%
30 | C#CCOc1ccc(C2=NN(CC3CC3)C3N=C(Cl)c4ncn(CC5CC5)c4N23)cc1OCC#C (configuration not stated) | 28.2% | – | 91.8% | 78.8% | 80.5% | 119% | 46.6% | –
31 | O=C(NCc1ccc(Cn2c(=O)sn(-c3ccccc3)c2=O)cc1)OCc1ccc2c(Br)cc(Br)c(O)c2n1 | -49.8% (active) | – | -50.2% (active) | -29% (active) | -71.8% (active) | -80% (active) | -61.8% (active) | –
32 | Cc1ccc(NCCN2CCCCC2)c2c(=O)c3ccccc3sc12 | – | 31.4% | 15.3% | -3.15% (active) | 18% | 33.3% | 32.6% | 58.6%
33 | CC1=CCc2ccccc21 | – | 106% | 95.6% | 90.5% | 101% | 108% | 103% | 93.5%
34 | CN(C)c1cc(NN=C(c2ccc(O)cc2)c2ccc(O)cc2)c([N+](=O)[O-])cc1[N+](=O)[O-] | – | 84.9% | 108% | 27.2% | 33.2% | 59.1% | 92% | 115%
35 | COC(=O)[C@H](CC(C)C)NC(=O)NC(=O)NC(=O)CI | 17.3% | – | -51.5% (active) | 33.2% | 50% | 91.9% | 94.1% | –
36 | CS(=O)(=O)c1cccnn1 | 95.2% | 104% | 95.5% | – | 96.5% | 110% | 106% | –
37 | COc1cc(-c2nc(SCCC(C)C)nc(Nc3ccccc3)c2C#N)cc(OC)c1OC | – | 92.9% | 104% | 92.7% | 91.7% | 116% | 100% | 96.4%
38 | CCOC(=O)c1nn(C2CCCCO2)c2ccc(NC(=O)CSc3nc4ccccc4c(=O)[nH]3)cc12 (configuration not stated) | – | 107% | 105% | 92.1% | 101% | 115% | 102% | 89.6%
39 | CCCC[C@@H](C=O)NC(=O)[C@H](CC(C)C)NC(=O)[C@H](CC(C)C)NC(=O)OCc1ccccc1 | – | -4.11% (active) | -34.6% (active) | 0.513% (active) | -58.5% (active) | -74.1% (active) | -51.4% (active) | -70.3% (active)
40 | CC(=O)n1cc(C=O)c2ccccc21 | – | 109% | 102% | 94.8% | 109% | 100% | 94% | 96.5%
41 | CN(C)c1ccc(N=Nc2ccc3ccccc3c2)cc1 | – | 101% | 96.9% | 43.9% | 66% | 99.8% | 92.8% | 101%
42 | O=C(NCCCCCCCNC(=O)OCc1ccc2c(Cl)cc(Cl)c(O)c2n1)OCc1ccc2c(Cl)cc(Cl)c(O)c2n1 | -62.5% (active) | – | -67.3% (active) | -30.2% (active) | -70% (active) | -75.8% (active) | -82.4% (active) | –
43 | Ic1ccc2[nH]cc(SSc3c[nH]c4ccc(I)cc34)c2c1 | – | 24.3% | 39.4% | -29.4% (active) | 10.1% | 4.84% (active) | 6.3% (active) | 31.5%
44 | CC1Cc2ccc(OCCN(C)C)cc2C1=O (configuration not stated) | – | 102% | 101% | 100% | 95.4% | 109% | – | 99.3%
45 | CCOc1ccc(/C=C(\C#N)c2cc3ccccc3[nH]2)cc1 | 39.7% | – | 24.6% | 24.7% | 37.1% | 72.5% | 22.5% | –
46 | COc1ccc2nc3cc(Cl)ccc3c(Nc3ccc(O)cc3)c2c1 | 80% | 96% | 49.1% | – | 53.1% | 62.1% | 63.5% | –
47 | COc1ccc(C2NC(=O)C(C#N)c3c2sc2c(F)cccc32)cc1 (configuration not stated) | – | -9.11% (active) | 24.4% | 32.7% | 37.5% | 91.5% | 41% | 56.4%
